# ± gives the standard deviation of the averaged measurements.
# Experiments:
# Experiment in all cases: promoter activity interaction Z-score (Lux/OD deviation from empty-vector control); higher = stronger promoter induction by the compound
# [1] = test system: E. coli BW25113 acrABp lux reporter
# In short: (§1)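 Reporter strains of E. coli BW25113 grew at 37°C in 40 µl LB Lennox in 384-well plates. Readings of OD600 and luminescence were taken every 30 min over 12 h, integrated over 0–8 h (wild type) or 1–9 h (deletion strains), and wells below 10% of the median growth value were excluded. Scores are Z-transformed residuals of growth-normalised luminescence from a fit against a control.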
# [2] = test system: E. coli BW25113 micFp lux reporter
# In short: as §1
# [3] = test system: E. coli BW25113 ompFp lux reporter
# In short: as §1
# [4] = test system: E. coli BW25113 robp lux reporter
# In short: as §1
# [5] = test system: E. coli BW25113 soxSp lux reporter
# In short: as §1
# [6] = test system: E. coli BW25113 tolCp lux reporter
# In short: as §1
# [7] = 24.3 µg/ml, genetic background: wild type
# [8] = 24.3 µg/ml, genetic background: ΔmarA
# [9] = 24.3 µg/ml, genetic background: Δrob
# [10] = 24.3 µg/ml, genetic background: ΔsoxS
# [11] = 48.5 µg/ml, genetic background: wild type
# [12] = 48.5 µg/ml, genetic background: ΔmarA
# [13] = 48.5 µg/ml, genetic background: Δrob
# [14] = 48.5 µg/ml, genetic background: ΔsoxS
# [15] = 97.1 µg/ml, genetic background: wild type
# [16] = 97.1 µg/ml, genetic background: ΔmarA
# [17] = 97.1 µg/ml, genetic background: Δrob
# [18] = 97.1 µg/ml, genetic background: ΔsoxS
# [19] = 194.2 µg/ml, genetic background: wild type
# [20] = 194.2 µg/ml, genetic background: ΔmarA
# [21] = 194.2 µg/ml, genetic background: Δrob
# [22] = 194.2 µg/ml, genetic background: ΔsoxS
compound,measurement,setting,value
Cn1c(=O)c2c(ncn2C)n(C)c1=O [Caffeine],promoter activity interaction Z-score,[1]; [7],-0.0906 ± 0.17
same,promoter activity interaction Z-score,[1]; [8],1.25 ± 2.5
same,promoter activity interaction Z-score,[1]; [9],0.229 ± 0.12
same,promoter activity interaction Z-score,[1]; [10],0.234 ± 0.23
same,promoter activity interaction Z-score,[1]; [11],0.0551 ± 0.06
same,promoter activity interaction Z-score,[1]; [12],0.244 ± 1.1
same,promoter activity interaction Z-score,[1]; [13],0.254 ± 0.35
same,promoter activity interaction Z-score,[1]; [14],0.3 ± 0.18
same,promoter activity interaction Z-score,[1]; [15],0.0174 ± 0.31
same,promoter activity interaction Z-score,[1]; [16],0.17 ± 0.29
same,promoter activity interaction Z-score,[1]; [17],0.132 ± 0.014
same,promoter activity interaction Z-score,[1]; [18],0.864 ± 1
same,promoter activity interaction Z-score,[1]; [19],0.303 ± 0.24
same,promoter activity interaction Z-score,[1]; [20],-0.0252 ± 0.29
same,promoter activity interaction Z-score,[1]; [21],0.0753 ± 0.22
same,promoter activity interaction Z-score,[1]; [22],0.762 ± 0.37
same,promoter activity interaction Z-score,[2]; [7],1.28 ± 0.39
same,promoter activity interaction Z-score,[2]; [8],1.01 ± 0.13
same,promoter activity interaction Z-score,[2]; [9],0.0768 ± 0.058
same,promoter activity interaction Z-score,[2]; [10],1.65 ± 0.72
same,promoter activity interaction Z-score,[2]; [11],2.71 ± 0.15
same,promoter activity interaction Z-score,[2]; [12],1.72 ± 0.17
same,promoter activity interaction Z-score,[2]; [13],-0.0682 ± 0.092
same,promoter activity interaction Z-score,[2]; [14],2.27 ± 0.1
same,promoter activity interaction Z-score,[2]; [15],3.93 ± 0.29
same,promoter activity interaction Z-score,[2]; [16],3.13 ± 0.049
same,promoter activity interaction Z-score,[2]; [17],-0.0129 ± 0.082
same,promoter activity interaction Z-score,[2]; [18],4.2 ± 0.47
same,promoter activity interaction Z-score,[2]; [19],9.84 ± 0.76
same,promoter activity interaction Z-score,[2]; [20],6.96 ± 1.9
same,promoter activity interaction Z-score,[2]; [21],0.216 ± 0.022
same,promoter activity interaction Z-score,[2]; [22],9.87 ± 0.2
same,promoter activity interaction Z-score,[3]; [7],0.171 ± 0.69
same,promoter activity interaction Z-score,[3]; [8],0.0413 ± 0.047
same,promoter activity interaction Z-score,[3]; [9],0.636 ± 0.1
same,promoter activity interaction Z-score,[3]; [10],0.0579 ± 0.15
same,promoter activity interaction Z-score,[3]; [11],0.648 ± 0.61
same,promoter activity interaction Z-score,[3]; [12],0.121 ± 0.51
same,promoter activity interaction Z-score,[3]; [13],-0.106 ± 0.46
same,promoter activity interaction Z-score,[3]; [14],-0.0276 ± 0.3
same,promoter activity interaction Z-score,[3]; [15],-0.351 ± 0.49
same,promoter activity interaction Z-score,[3]; [16],0.00292 ± 0.16
same,promoter activity interaction Z-score,[3]; [17],-0.133 ± 0.69
same,promoter activity interaction Z-score,[3]; [18],0.291 ± 0.42
same,promoter activity interaction Z-score,[3]; [19],0.651 ± 0.51
same,promoter activity interaction Z-score,[3]; [20],0.268 ± 0.19
same,promoter activity interaction Z-score,[3]; [21],0.227 ± 0.64
same,promoter activity interaction Z-score,[3]; [22],0.245 ± 0.21
same,promoter activity interaction Z-score,[4]; [7],0.0869 ± 0.41
same,promoter activity interaction Z-score,[4]; [8],1.13 ± 1.2
same,promoter activity interaction Z-score,[4]; [9],0.442 ± 0.56
same,promoter activity interaction Z-score,[4]; [10],1.35 ± 0.27
same,promoter activity interaction Z-score,[4]; [11],1.03 ± 0.53
same,promoter activity interaction Z-score,[4]; [12],-0.488 ± 0.27
same,promoter activity interaction Z-score,[4]; [13],0.545 ± 0.89
same,promoter activity interaction Z-score,[4]; [14],1.19 ± 0.12
same,promoter activity interaction Z-score,[4]; [15],-0.142 ± 0.26
same,promoter activity interaction Z-score,[4]; [16],-0.194 ± 0.34
same,promoter activity interaction Z-score,[4]; [17],-0.0955 ± 0.42
same,promoter activity interaction Z-score,[4]; [18],-0.0533 ± 0.92
same,promoter activity interaction Z-score,[4]; [19],-0.121 ± 0.73
same,promoter activity interaction Z-score,[4]; [20],-0.257 ± 0.088
same,promoter activity interaction Z-score,[4]; [21],0.111 ± 1.4
same,promoter activity interaction Z-score,[4]; [22],-1.19 ± 0.4
same,promoter activity interaction Z-score,[5]; [7],-0.0276 ± 0.14
same,promoter activity interaction Z-score,[5]; [8],0.29 ± 0.3
same,promoter activity interaction Z-score,[5]; [9],0.512 ± 0.15
same,promoter activity interaction Z-score,[5]; [10],-0.000875 ± 0.083
same,promoter activity interaction Z-score,[5]; [11],0.149 ± 0.051
same,promoter activity interaction Z-score,[5]; [12],0.331 ± 0.32
same,promoter activity interaction Z-score,[5]; [13],0.0369 ± 0.011
same,promoter activity interaction Z-score,[5]; [14],0.0413 ± 0.11
same,promoter activity interaction Z-score,[5]; [15],0.0939 ± 0.035
same,promoter activity interaction Z-score,[5]; [16],0.405 ± 0.044
same,promoter activity interaction Z-score,[5]; [17],0.395 ± 0.12
same,promoter activity interaction Z-score,[5]; [18],0.167 ± 0.44
same,promoter activity interaction Z-score,[5]; [19],0.212 ± 0.044
same,promoter activity interaction Z-score,[5]; [20],0.529 ± 0.026
same,promoter activity interaction Z-score,[5]; [21],0.257 ± 0.16
same,promoter activity interaction Z-score,[5]; [22],0.6 ± 0.85
same,promoter activity interaction Z-score,[6]; [7],-0.298 ± 0.42
same,promoter activity interaction Z-score,[6]; [8],0.922 ± 0.83
same,promoter activity interaction Z-score,[6]; [9],-0.0951 ± 0.85
same,promoter activity interaction Z-score,[6]; [10],0.425 ± 0.39
same,promoter activity interaction Z-score,[6]; [11],0.642 ± 1.2
same,promoter activity interaction Z-score,[6]; [12],0.724 ± 0.083
same,promoter activity interaction Z-score,[6]; [13],-0.684 ± 0.056
same,promoter activity interaction Z-score,[6]; [14],0.896 ± 0.56
same,promoter activity interaction Z-score,[6]; [15],0.921 ± 0.51
same,promoter activity interaction Z-score,[6]; [16],0.55 ± 0.57
same,promoter activity interaction Z-score,[6]; [17],-0.368 ± 0.11
same,promoter activity interaction Z-score,[6]; [18],1.64 ± 0.38
same,promoter activity interaction Z-score,[6]; [19],1.37 ± 0.41
same,promoter activity interaction Z-score,[6]; [20],1.61 ± 1.5
same,promoter activity interaction Z-score,[6]; [21],0.892 ± 0.67
same,promoter activity interaction Z-score,[6]; [22],0.579 ± 1

# Reference: the supplement of paper PMC12282887
